PubChem BioAssay (EPA / NIEHS)
Values joined by “and” are separate entries in the source; they are usually repeats but may differ in a detail not shown here. Equal entries are not always repeated. Inconclusive results are not listed. Active and inactive are the calls of the source. The calls were made as follows: active = hit-call score of the fitted dose curve at least 0.9, where 1 is the maximum; inconclusive = response in the unintended direction; inactive = score below 0.9.

What was measured:
[1] = ACEA_ER_AUC_viability: ACEA Biosciences xCELLigence Real-Time Cell Analysis on Estrogen Receptor Agonism for Viability (AID 2283782);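 also: continuous compound exposure with impedance area under curve over 80 h; hit means loss of impedance signal meaning reduced cell growth or viability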
Method in brief: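 T-47D human breast cells in phenol red-free RPMI1640 with 10% charcoal-stripped FBS were dosed with an 8-point 1:4 dilution series from 100 uM top final concentration, in duplicate. Impedance-based growth was followed for 80 h; AUC analysed versus DMSO.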

[2] = target: AR (gene 367) (UniProt P10275); assay: ACEA_AR_agonist_80hr: ACEA Biosciences xCELLigence Real-Time Cell Analysis on Androgen Receptor Agonism for Proliferation (AID 2283783);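 also: hits increase impedance growth signal above DMSO baseline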
AR (gene 367), sequence (P10275 whole entry, looked up): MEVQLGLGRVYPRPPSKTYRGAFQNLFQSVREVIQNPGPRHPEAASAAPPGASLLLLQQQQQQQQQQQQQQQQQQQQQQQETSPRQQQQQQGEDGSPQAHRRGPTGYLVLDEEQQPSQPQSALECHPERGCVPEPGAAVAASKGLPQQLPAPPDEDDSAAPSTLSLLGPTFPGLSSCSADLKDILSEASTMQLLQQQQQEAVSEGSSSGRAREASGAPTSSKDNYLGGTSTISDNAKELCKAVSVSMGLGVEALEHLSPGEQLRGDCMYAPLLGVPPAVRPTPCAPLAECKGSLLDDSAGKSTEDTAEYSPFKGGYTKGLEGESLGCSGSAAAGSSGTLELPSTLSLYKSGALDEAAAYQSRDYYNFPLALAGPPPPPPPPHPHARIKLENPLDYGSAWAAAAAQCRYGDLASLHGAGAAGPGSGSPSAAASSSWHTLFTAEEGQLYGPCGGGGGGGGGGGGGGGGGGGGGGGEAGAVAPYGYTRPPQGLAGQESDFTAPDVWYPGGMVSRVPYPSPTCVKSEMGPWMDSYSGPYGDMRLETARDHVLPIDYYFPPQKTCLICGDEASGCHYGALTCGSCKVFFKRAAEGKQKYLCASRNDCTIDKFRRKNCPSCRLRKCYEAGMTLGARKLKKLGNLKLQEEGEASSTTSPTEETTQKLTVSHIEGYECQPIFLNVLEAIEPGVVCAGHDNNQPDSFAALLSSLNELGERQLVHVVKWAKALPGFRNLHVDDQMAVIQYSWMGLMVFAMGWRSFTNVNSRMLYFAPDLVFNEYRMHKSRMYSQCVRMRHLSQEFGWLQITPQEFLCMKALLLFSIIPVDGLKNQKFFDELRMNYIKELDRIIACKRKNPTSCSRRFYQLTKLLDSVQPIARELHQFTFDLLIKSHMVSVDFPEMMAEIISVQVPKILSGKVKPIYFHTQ
Method in brief: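 22Rv1 human prostate cancer cells were seeded after preconditioning in assay medium and monitored overnight, then dosed in an eight-point 1:4 dilution series from 100 uM (≤0.5% DMSO). Impedance-based growth was read at 80 h, gain-of-signal versus DMSO.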

[3] = target: AR (gene 367) (UniProt P10275); assay: ACEA_AR_antagonist_80hr: ACEA Biosciences xCELLigence Real-Time Cell Analysis on Androgen Receptor Antagonism for Proliferation (AID 2283787);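 also: hits lower the impedance growth signal relative to DMSO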
Method in brief: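 Impedance readout (RT-CES), 80 h post-dose; loss-of-signal vs DMSO baseline. 22Rv1 cells in assay medium. Compounds: 8-pt 1:4 series, max 100 uM final, up to 0.5% DMSO; n = 2.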

[4] = STM_H9_NormalizedViability: Cytotoxicity Assessment at 120 hours in the Stemina devTOX quickPredict H9 human embryonic stem cell (hESC)-based Assay (AID 2283784)
Method in brief: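 Pluripotent H9 cells dosed, fresh medium plus compound q24h → cell layer read by CellTiter-Fluor → RFU blank-corrected, normalized to DMSO 0.1% mean. Loss-of-signal fit, DMSO as baseline.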

NCC(F)(F)C(F)(F)C(F)(F)C(F)(F)C(F)(F)C(F)(F)C(F)(F)F
outcome [1]: inactive

CC(O)CO (stereo unspecified)
outcome [1]: inactive

CC#C[C@]1(O)CC[C@H]2[C@@H]3CCC4=CC(=O)CCC4=C3[C@@H](c3ccc(N(C)C)cc3)C[C@@]21C
AC50 [1]: 90.5 µM (active) and 83.7 µM (active) and 82.6 µM (active)

CC(=O)NC1(c2cccc(F)c2)CCN(CC[C@@]2(c3ccc(Cl)c(Cl)c3)CN(c3ccccc3)C(=O)CO2)CC1
AC50 [1]: 11.8 µM (active)

O=[N+]([O-])c1ccc(O)cc1
outcome [1]: inactive

CCCOc1sc(C(=O)N2CCC(c3cc(CN)ccc3F)CC2)c(C)c1Br
AC50 [1]: 5.11 µM (active)

CC(O)C(=O)O (stereo unspecified)
outcome [1]: inactive

OCCC(F)(F)C(F)(F)C(F)(F)C(F)(F)C(F)(F)C(F)(F)F
outcome [1]: inactive

CC(C)(C)c1ccc(O)c(C(C)(C)C)c1
AC50 [1]: 17.3 µM (active)

CCCCCCC(=O)O
outcome [1]: inactive

OC1CCC(C2CCCCC2)CC1 (stereo unspecified)
AC50 [1]: 83 µM (active) and 84.8 µM (active) and 86.7 µM (active)

C=C(C)C(=O)OCCC(F)(F)C(F)(F)C(F)(F)C(F)(F)C(F)(F)C(F)(F)F
outcome [1]: inactive

c1ccc2c(c1)Cc1ccccc1-2
outcome [1]: inactive

CCCCC[C@H](O)CC(=O)CCc1ccc(O)c(OC)c1
outcome [1]: inactive | outcome [2]: inactive

O=c1c(-c2ccc(O)cc2)coc2cc(O)ccc12
outcome [2]: inactive | outcome [3]: inactive

C#C[C@]1(O)CC[C@H]2[C@@H]3CCC4=CC(=O)CC[C@@H]4[C@H]3CC[C@@]21C
AC50 [4]: 82 µM (active)

CN1CCC[C@H]1c1cccnc1
outcome [1]: inactive | outcome [4]: inactive

O=C1OC2(c3ccccc31)c1cc(Br)c(O)c(Br)c1Oc1c2cc(Br)c(O)c1Br
outcome [1]: inactive

Nc1cccc2c(N)cccc12
outcome [1]: inactive | AC50 [2]: 0.115 µM (active) | outcome [4]: inactive | AC50 [3]: 77.8 µM (active)

CCC(=C(c1ccc(O)cc1)c1ccc(OCCN(C)C)cc1)c1ccccc1
AC50 [1]: 5.17 µM (active) and 6.37 µM (active) and 12.9 µM (active) | AC50 [3]: 7.6 µM (active)

CCCCCCCCCCCCc1ccccc1S(=O)(=O)O
AC50 [1]: 83.7 µM (active) | outcome [2]: inactive | outcome [4]: inactive | AC50 [3]: 72.9 µM (active)

COc1cc(CCC(=O)CC(=O)CCc2ccc(O)c(OC)c2)ccc1O
outcome [1]: inactive | outcome [2]: inactive | AC50 [3]: 74.6 µM (active)

CCN(CC)CCNc1ccc(CNC=O)c2sc3ccc(OC)cc3c(=O)c12
AC50 [1]: 83.2 µM (active) | AC50 [4]: 8.22 µM (active)

C[C@@H]1C[C@H]2[C@@H]3CCC4=CC(=O)C=C[C@]4(C)[C@@]3(F)[C@@H](O)C[C@]2(C)[C@@]1(O)C(=O)COP(=O)(O)O
outcome [1]: inactive | AC50 [4]: 15.2 µM (active)

N#C[C@@H]1CC(F)(F)CN1C(=O)CNC1CC2CCC(C1)N2c1ncccn1 (stereo partly specified)
outcome [2]: inactive | outcome [4]: inactive | outcome [3]: inactive

Oc1cc2ccccc2c2ccccc12
AC50 [1]: 4.66 µM (active) | outcome [2]: inactive | AC50 [3]: 8.26 µM (active)

CCc1ccc(CCOc2ccc(CC3SC(=O)NC3=O)cc2)nc1 (stereo unspecified)
outcome [1]: inactive | AC50 [4]: 55.8 µM (active)
